Bioassay records from PubChem.
This is a sample that favours compounds with a hit; in the whole collection about 1.2% have one here.
PKM2 act: qHTS Assay for Activators of Human Muscle isoform 2 Pyruvate Kinase; purified PKM2, Kinase-Glo ATP luminescence, activation; response scale: 0% is enzyme alone, no compound; Pyruvate kinase PKM (Homo sapiens), P14618; AID 1631, 2009; 260,000 tested, 0.34% active; Potency, µM (doses to about 57.5 µM), inactives show top-dose activation, usual class: activators; note: potency is the fitted concentration of half-maximal effect; % is set by controls: 0 for no effect and ±100 for the full control effect; nearly all actives have a fitted effect of over 55% in size
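hPK-M2, >95% pure; 0.1 mM ADP / 0.5 mM PEP final; imidazole pH7.2 buffer w/ 7 mM MgCl2, 50 mM KCl; 1 h RT; Kinase-Glo lum. Intermediate enzyme activity for dual inhibitor/activator qHTS.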
GLA inh pH 4.5: qHTS Assay for Inhibitors of Human alpha-Galactosidase at pH 4.5; AID 1467, 2008; 230,000 tested, under 10 active; activity change, negative = inhibition, % at 105 µM; purified enzyme, 4-MU-alpha-Gal fluorescence, pH 4.5; Alpha-galactosidase A (Homo sapiens), P06280;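 note: 0% = full activity with enzyme and -100% = basal without enzyme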
HttQ103 aggreg: qHTS Multiplex Assay to Identify Dual Action Probes in a Cell Model of Huntington: Aggregate Formation (GFP); Potency, µM (series often up to 46.1 µM), without a hit: at the highest dose activity change, negative = inhibition, actives largely listed as inhibitors; PC12 HttQ103-GFP aggregates, Acumen cytometry, 40 h; 220,000 tested, 1.1% active; note: potency is the fitted concentration of half-maximal effect; % is set by controls: 0 for no effect and ±100 for the full control effect; nearly all actives have a fitted effect of over 60% in size
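Read-out: GFP aggregate count by laser scanning cytometer (488 nm excitation, 500-530 nm emission, 1–25 µm objects >6 SD above background). Cells: PC12, inducible HTTex1-Q103-GFP, 100 nM tebufenozide; compounds titrated.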
HTT ATP protect: qHTS Multiplex Assay to Identify Dual Action Probes in a Cell Model of Huntington: Cytoprotection (ATP); PC12 HTT-Q103 induced, cytoprotection, ATP luminescence, 40 h; Potency, µM (top dose mostly 56.4 µM), without a hit: cytoprotection (ATP increase), hits mostly activators; 230,000 tested, 0.14% active; AID 1471, 2008; note: potency is the fitted concentration of half-maximal effect; % of control where 0% means no effect; nearly all actives have a fitted effect of over 45% in size
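Rat PC12, Q103 Htt exon1-GFP fusion, ecdysone promoter; tebufenozide inducer 100 nM final; compound titration; qHTS, 1500 cells/well; ATPlite luminescent read.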
aGal spleen mod: qHTS Assay for Inhibitors and Activators of Human alpha-Galactosidase From Spleen Homogenate | Potency, µM (top dose mostly 80 µM), without a hit: top-dose activity change, negative = inhibition, most hits filed as inhibitors | Alpha-galactosidase A (Homo sapiens), P06280 | AID 2107, 2009 | human spleen homogenate, 4MU-alpha-Gal fluorescence, 40 min | 240,000 tested, 0.008% active;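 note: potency is the fitted concentration of half-maximal effect; 0% = enzyme with vehicle and -100% = no enzyme basal signal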
Target sequence (P06280 32-429 limits assumed): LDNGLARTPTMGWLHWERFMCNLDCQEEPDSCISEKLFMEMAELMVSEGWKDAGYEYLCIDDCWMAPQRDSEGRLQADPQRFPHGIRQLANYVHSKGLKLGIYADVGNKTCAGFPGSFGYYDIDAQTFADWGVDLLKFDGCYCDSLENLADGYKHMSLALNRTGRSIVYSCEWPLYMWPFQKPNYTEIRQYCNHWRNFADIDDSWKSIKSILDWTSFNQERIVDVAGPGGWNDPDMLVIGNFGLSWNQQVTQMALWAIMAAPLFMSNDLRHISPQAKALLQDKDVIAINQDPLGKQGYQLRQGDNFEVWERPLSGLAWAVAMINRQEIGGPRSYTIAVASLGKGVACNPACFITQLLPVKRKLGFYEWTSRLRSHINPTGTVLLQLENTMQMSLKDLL
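Fluorogenic readout (Ex 365/Em 440 nm) of 4-methylumbelliferone released from 1 mM 4-MU-alpha-galactoside by spleen homogenate, 40 min at 37C, pH 5.0. Data normalized to no-enzyme and enzyme controls; Hill-equation AC50 from compound titrations.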
Starred values were filed as active, the others as inactive; ? = inconclusive; . = no result given; [ ] = remark or other dose. Calls come from the whole dose curve; as a rule, active = well fitted curve in the direction sought with a large enough effect; inconclusive = small, poorly fitted or top-dose-only effect, or another doubt; inactive = no such curve, though single readings can be large; an effect the other way counts as inactive or inconclusive.

SMILES	PKM2 act	GLA inh pH 4.5	HttQ103 aggreg	HTT ATP protect	aGal spleen mod
COc1cccc(CNc2nc3ccccc3n2CCN2CCCCC2)c1OC	-13%	-13	13µM*	0%[10 µM]	5%
O=C(CCCN1C(=O)c2cccc3cccc(c23)C1=O)N1CCN(c2ccccc2O)CC1	6%	-20	1%	11%[10 µM]	10%
CC1CCN(S(=O)(=O)c2ccc3c(c2)oc(=O)n3CC(=O)NCc2ccc3c(c2)OCO3)CC1	-15%	-6	8.9µM*	-2%	7%
CCOc1ccc(-n2c(-c3ccc(OC)cc3)c[n+]3c2CCCCC3)cc1	14%	4	7.9µM*	37%[1.9 µM]	4%
Cc1ccc(/C=c2\sc3n(c2=O)CN(c2ccc(Br)cc2)CN=3)o1	?	-15	31%	-29%	2%
COc1cc(C(=O)ON=C2C=C(C)C(=O)C(C)=C2)cc(OC)c1OC	-2%	-10	?	15%[10 µM]	12%
COc1ccc2c(CC(=O)N3CCN(S(=O)(=O)c4cccs4)CC3)coc2c1	22µM*	-30	-13%	29%[10 µM]	-13%
O=c1ccn(C2OC(COP(=O)(O)OC3C(CO)OC(n4ccc(=O)[nH]c4=O)C3O)C(O)C2O)c(=O)[nH]1 (configuration not stated)	.	.	10%	26%	.
Cc1occc1-c1nnc(SCC(=O)N2CCOCC2)n1CC(C)C	-2%	-2	-7%	-1%[1.9 µM]	5%
Cc1ccc(C)c(NC(=O)CSc2nc(C)cc(C)c2C#N)c1	3%	9	7%	10%[10 µM]	3%
COc1ccc(CCNS(=O)(=O)c2ccccc2)cc1OC	-6%	-7	3.5µM*	-3%	0%
Cc1cc(C(=O)CSC(=S)SC(C)(C)C)ccc1Cl	.	.	.	-3%[10 µM]	.
COc1cc(OC)cc(C(=O)NNC(=O)c2ccccn2)c1	-2%	-2	11µM*	-1%[10 µM]	2%
Cc1ccc(/C=[N+](\[O-])c2ccc(N(C)C)cc2)c2nsnc12	-13%	-19	11µM*	-162%	-12%
Cn1c(CSc2nnc(SCc3ccccc3)s2)nc2ccccc21	18µM*	-15	-6%	-44%	4%
Brc1ccc2nc(CSc3ncn[nH]3)cn2c1	20µM*	5	-12%	-3%	4%
Cc1ccc(/C=C/C(=O)Nc2sc(C)c(C)c2C(=O)OC(C)C)o1	16µM*	13	-17%	-24%[10 µM]	12%
CNC(=O)COC(=O)c1ccccc1C(=O)c1ccc(Cl)c([N+](=O)[O-])c1	-4%	6	28µM*	-35%[10 µM]	-10%
CC(C)C1=CC2=CC[C@H]3[C@@](C)(CCC[C@]3(C)C(=O)O)[C@@H]2CC1	.	.	.	5%	.
C=C(C(=O)OC)C(NC(=O)OC)c1ccccc1 (configuration not stated)	.	-9	.	2%	-12%
CC1Cc2ccccc2N1c1ncnc2c1nnn2Cc1ccccc1Cl (configuration not stated)	-2%	5	-7%	21%[10 µM]	3%
CCCc1nc(SCC(=O)N2CCC(Cc3ccccc3)CC2)c2c(=O)n(C)c(=O)n(C)c2n1	1%	-6	25µM*	-26%	-3%
CCn1c(SCC(=O)N/N=C/C=C\c2ccco2)nc2ccccc21	?	1	?	-1%[10 µM]	0%
NNC(=O)c1ccc(N2CCc3ccccc32)c([N+](=O)[O-])c1	18%	0	-9%	15%[10 µM]	-7%
Nc1nc(N)nc(-c2ccc(Cl)cc2)n1	9%	3	-5%[9.22 µM]	-21%	2%
SMILES	PKM2 act	GLA inh pH 4.5	HttQ103 aggreg	HTT ATP protect	aGal spleen mod
CC[C@H]1CC[C@H]2[C@@H]3CC=C4C[C@H](OC(C)=O)[C@@H](N)C[C@@]4(C)[C@H]3CC[C@@]12C	.	.	.	7%[10 µM]	.
Cn1ncc(SCc2ccccc2)c(Cl)c1=O	18µM*	-24	3%[9.22 µM]	13%[10 µM]	3%
Cc1ccc(NS(=O)(=O)c2ccc3c(c2)n(C)c(=O)n3C)cc1C	1.6µM*	.	.	.	.
CCOc1ccc(NC(=S)Nc2ccc3nsnc3c2)cc1	-20%	-8	3.5µM*	.	4%
CNc1nc(-c2ccc(N(C)C)cc2)nc2ccccc12	.	-1	.	-93%	10%
C/C(=N\NC(N)=S)C1C2C3CC4C5CC(C42)C1C53 (configuration not stated)	5%	-6	-24%	11µM*	6%
Cc1ccccc1NS(=O)(=O)c1cc(C(=O)NCc2ccco2)ccc1C	14%	-6	-1%	-30%	2%
CC[n+]1c(/C=C/c2c[nH]c3ccccc23)ccc2cc(C)ccc21	-18%	-7	8.9µM*	-137%	7%
CCC(C)C(NC(=O)OC(C)(C)C)C(=O)NC1COC2CC(n3ccc(NC(C)=O)nc3=O)OC12 (configuration not stated)	.	.	.	.	11%
N#C/C(=C\Nc1ccc(Cl)cn1)S(=O)(=O)c1ccccn1	10µM*	-1	3%[9.22 µM]	7%[10 µM]	10%
COc1cc2c(cc1OC)C1O[C@](CCCCN3C(=O)c4ccccc4C3=O)(C2)Oc2cc(C)n(Cc3ccccc3)c(=O)c21	0%[11.5 µM]	.	.	.	.
COc1ccc(S(=O)(=O)N(C)CC(=O)Nc2ccc(C(N)=O)cc2)cc1OC	-7%	-9	-9%	-8%	7%
COc1ccccc1NC(=O)C1=C(C)NC(=O)NC1c1ccccc1[N+](=O)[O-] (configuration not stated)	25µM*	0	5%	-1%	0%
CC(=O)Nc1nonc1-c1nc2ccccc2n1CC1CC1	-2%	-3	7.1µM*	30%	1%
Cn1c(=O)n(C)c2cc(S(=O)(=O)Nc3cc(Cl)ccc3O)ccc21	13µM*	3	5%[9.22 µM]	15%[10 µM]	-1%
COc1ccc2[nH]c3c4c(ccc3c2c1)C(=O)C=CC4=O	1.3µM*	-3	-2%[9.22 µM]	-29%[10 µM]	-5%
Cc1cccc(C)c1NC(=O)CC12CCCN1CCC2	.	.	1%	8%	.
Brc1ccc2c(c1)OCCOCCOc1cc(Br)ccc1OCCOCCOCCO2	3%	-8	25µM*	-17%[10 µM]	-3%
COc1c(C(=O)Nc2ccc(Cc3ccncc3)cc2)ccc2ccccc12	-12%	-23	13µM*	.	3%
CCN1/C(=C/c2ccc3ccccc3[n+]2CC)C=Cc2ccccc21	-79%	-4	3.2µM*	-55%[10 µM]	-3%
CCOc1ccc(-n2c(-c3ccc(Br)cc3)c[n+]3c2CCCCC3)cc1	0%	-6	?	-93%	2%
